The source of these data is PubChem BioAssay AID652062 (Broad Institute, 2013).

Out of some 1,400 compounds screened, about 1,100 (79%) were called active.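 Rule for the calls: active = fitted half-maximal concentration of a falling signal no higher than twice the top valid dose in every test run; inconclusive = runs disagree, or flat partial inhibition, or poor fit; inactive = every run inactive: flat, wrong direction, or potency beyond limit.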 The set was probably picked from earlier hits. Only a sample is shown. Measured potencies and affinities stand elsewhere.

The test can be described thus: inhibitors of clade B AD8 Env fusion, dose response, cell-based, cherry-pick (AID 652062). The following applies: HeLa-AD8 Env / CEM-CCR5 cell fusion, luciferase; at 35 µM (top of the series) unless noted.
For `Cc1ccc(C(=O)NCc2ccccn2)cc1S(=O)(=O)N1CCCCC1`, the activity change, negative = inhibition is 24.4%.

Take `Cc1ccc(S(=O)(=O)N(C)C[C@H]2Oc3ccc(NC(=O)Nc4cccc5ccccc45)cc3C(=O)N([C@H](C)CO)C[C@@H]2C)cc1`: the activity change, negative = inhibition stood at 64%.

Regarding `CCCC(=O)Nc1ccc2c(c1)OC[C@H](C)N(Cc1ccncc1)C[C@H](C)[C@H](OC)CN(C)C2=O`, the activity change, negative = inhibition was -9.34%.

Turning to `CCC(=O)Nc1ccc2c(c1)C(=O)N(C)C[C@@H](OC)[C@H](C)CN(C(=O)CC)[C@@H](C)CO2`, the activity change, negative = inhibition is 44.7%.

As for `CO[C@@H]1CN(C)C(=O)c2ccc(NS(C)(=O)=O)cc2OC[C@@H](C)N(C(=O)C2CCCCC2)C[C@H]1C`, the activity change, negative = inhibition came to 26.2%.

`CCS(=O)(=O)Nc1ccc2c(c1)C(=O)N(C)C[C@H](OC)[C@@H](C)CN(C(=O)C1CCC1)[C@H](C)CO2`: the activity change, negative = inhibition is 25.1%.

In the case of `CO[C@H]1CN(C)C(=O)c2cc(NS(=O)(=O)c3ccc(Cl)cc3)ccc2OC[C@@H](C)N(C)C[C@@H]1C`, the activity change, negative = inhibition was found to be 45%.

For `CCCC(=O)Nc1ccc2c(c1)OC[C@@H](C)N(C(=O)CN(C)C)C[C@H](C)[C@@H](OC)CN(C)C2=O`, the activity change, negative = inhibition is -23.4%.

Regarding `CO[C@H]1CN(C)C(=O)c2ccc(NC(=O)C3CC3)cc2OC[C@@H](C)N(C(C)=O)C[C@@H]1C`, the activity change, negative = inhibition stood at 20%.

With `CO[C@@H]1CN(C)C(=O)c2ccc(NC(C)=O)cc2OC[C@@H](C)N(Cc2cncnc2)C[C@@H]1C`, the activity change, negative = inhibition was 15.1%.

Consider `CCCC(=O)Nc1ccc2c(c1)C(=O)N(C)C[C@@H](OC)[C@@H](C)CN(Cc1nccs1)[C@@H](C)CO2`, for which the activity change, negative = inhibition came out at 33.3%.

`CO[C@H]1CN(C)C(=O)c2cc(NC(C)=O)ccc2OC[C@@H](C)N(Cc2nccs2)C[C@H]1C`: the activity change, negative = inhibition is 20%.

Take `COc1ccccc1C(=O)Nc1ccc2c(c1)OC[C@H](C)N(C(C)=O)C[C@H](C)[C@H](OC)CN(C)C2=O`: the activity change, negative = inhibition was -17.7%.

As for `CO[C@@H]1CN(C)C(=O)c2cc(NS(=O)(=O)c3ccc(C)cc3)ccc2OC[C@H](C)N(C(=O)NC(C)C)C[C@@H]1C`, the activity change, negative = inhibition was -8.46%.

On to `COc1ccccc1S(=O)(=O)Nc1ccc2c(c1)C(=O)N(C)C[C@@H](OC)[C@@H](C)CN[C@@H](C)CO2`, for which the activity change, negative = inhibition was -2.95%.

Take `CCOC(=O)CN1CCCc2nc(C)c(C)cc21`: the activity change, negative = inhibition was -11.4%.

Take `Cc1ccc(Cn2nnnc2CN2CCC(c3nc4ccc(Cl)cc4[nH]3)CC2)cc1`: the activity change, negative = inhibition came to 44.3%.

On to `CC(=O)c1ccc([C@H]2C[C@@]34CN(C(=O)OC(C)(C)C)S(=O)(=O)[C@H]3C[C@H]2O4)cc1`, for which the activity change, negative = inhibition was -3.29%.

Regarding `COc1ccc(C)cc1NC(=O)CCNS(=O)(=O)c1ccc2c(c1)CC(C)N2C(C)=O` (stereo not given), the activity change, negative = inhibition was -17.8%.

With `CNC[C@@H]1Oc2ccc(NS(C)(=O)=O)cc2CC(=O)N([C@H](C)CO)C[C@H]1C`, the activity change, negative = inhibition stood at 18.9%.

For `O=C(Nc1ccc(Cl)cn1)C1CCCN1S(=O)(=O)c1cccc2ccccc12` (stereo not given), the activity change, negative = inhibition was -67.5%.

Take `CCCN1[C@H](C(=O)N[C@@H](C)c2ccccc2)[C@@H](CO)[C@@H]2Cn3c(ccc(-c4cccc(F)c4)c3=O)[C@@H]21`: the activity change, negative = inhibition was 99.2%.

Take `Cc1nc2ccccc2c2oc(C(=O)NCc3ccc4c(c3)OCO4)cc12`: the activity change, negative = inhibition is -50%.

Take `CCc1ccc(-c2nc(CN3CCC(C(=O)NCCc4ccc(OC)c(OC)c4)CC3)c(C)o2)cc1`: the activity change, negative = inhibition is -25.1%.

For the compound `Cc1ccc(S(=O)(=O)N[C@@H]2CC[C@H](CCNC(=O)c3ccccc3F)O[C@H]2CO)cc1`, the activity change, negative = inhibition amounted to 23.6%.

With `O=C(Cc1ccccc1)N[C@@H]1C=C[C@H](CC(=O)N2CCCCC2)O[C@@H]1CO`, the activity change, negative = inhibition is -10.8%.

As for `COc1ccc(S(=O)(=O)N[C@H]2C=C[C@H](CC(=O)N3CCN(c4ccccc4)CC3)O[C@@H]2CO)cc1`, the activity change, negative = inhibition is -26.4%.

With `CC(C)CN(C(=O)c1ccc(S(=O)(=O)N2CCCCC2)cc1)C1CCS(=O)(=O)C1` (stereo not given), the activity change, negative = inhibition is -25.2%.

`COCc1[nH]nc2c1C(c1ccc(F)cc1)N(Cc1ccccc1)C2=O` (stereo not given): the activity change, negative = inhibition is 11.7%.

On to `O=C(Nc1ccc(F)cc1)Nc1ccc2c(c1)[C@H]1C[C@@H](CC(=O)N3CCCCC3)O[C@H](CO)[C@H]1O2`, for which the activity change, negative = inhibition was found to be 57.6%.

Take `CS(=O)(=O)N(Cc1ccc(Cl)cc1)c1ccc(C(=O)NCCC2=CCCCC2)cc1`: the activity change, negative = inhibition is -7.87%.

For `CC(=O)OC1c2ccccc2C(=O)N1c1ccccc1C` (stereo not given), the activity change, negative = inhibition is -15.7%.

For the compound `Cc1ccc(C2CC(=O)c3cnc(N4CCc5ccccc5C4)nc3C2)cc1` (stereo not given), the activity change, negative = inhibition was 0.787%.

With `CN1C(=O)c2cc(NC(=O)NC3CCCC3)ccc2OC[C@@H]2O[C@H](CC(=O)NC3CCC3)CC[C@@H]21`, the activity change, negative = inhibition was -5.79%.

As to `CCNC(=O)Nc1ccc2c(c1)C(=O)N(C)[C@@H]1CC[C@@H](CC(=O)NCC3CCCCC3)O[C@@H]1CO2`, the activity change, negative = inhibition was -14.5%.

For the compound `CCNC(=O)C[C@H]1CC[C@@H]2[C@@H](COc3ccc(NC(=O)Cc4cccs4)cc3C(=O)N2C)O1`, the activity change, negative = inhibition was 66.7%.

As to `Cc1nn(C)cc1NC(=O)C[C@H]1CC[C@@H]2[C@@H](COc3ccc(NC(=O)C4CCC4)cc3C(=O)N2C)O1`, the activity change, negative = inhibition was -24.8%.

For the compound `COCC(=O)Nc1ccc2c(c1)C(=O)N(C)[C@H]1CC[C@H](CC(=O)NC3CCCC3)O[C@H]1CO2`, the activity change, negative = inhibition was 17%.

On to `COc1ccc(NC(=O)C(=O)NCC2CCCN2S(=O)(=O)c2cccs2)cc1` (stereo not given), for which the activity change, negative = inhibition stood at 23.4%.

As to `COc1ccc(OC)c(NC(=O)COc2ccc3c(c2)CCC3)c1`, the activity change, negative = inhibition was found to be 43.3%.

As for `COc1ccccc1CCNCc1ccc(OC)c(OCc2ccccc2)c1`, the activity change, negative = inhibition stood at 45.9% [at 16 µM].

For the compound `O=C(NCCCc1nc2ccccc2[nH]1)c1ccco1`, the activity change, negative = inhibition is -25.6%.

Regarding `C[C@H](O)[C@@H]1C(=O)N2CCc3c([nH]c4cccc(-c5ccccc5)c34)[C@@H]2C[C@@H]1N(C)C(=O)OCc1ccccc1`, the activity change, negative = inhibition was -17.1%.

For `C=C(C)CN(CC)c1nc(N)c2c(N)nc3c(c2c1C#N)CC(=O)N3C12CC3CC(CC(C3)C1)C2`, the activity change, negative = inhibition came to 27.3%.

`COC(=O)[C@@]1(Cc2ccc(F)cc2)[C@H]2c3cc(C(=O)N(C)C)n(CCO)c3C[C@H]2CN1C(=O)c1ccccc1`: the activity change, negative = inhibition was determined as 39.7%.
